The results in this text go back to PubChem BioAssay.

Values without a mark were called inactive. For part of these data: Potency and affinity values are given separately. Calls of active or inactive are those of the source. Unless noted, no rule for the calls is given here.

Assay [1] can be described thus: antimalarial activity against Dd2 strain (AID 2302;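 active = growth inhibition above 50% at the single 2 µM test dose, taken to imply half-maximal potency below 2 µM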;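 also: 0% = DMSO untreated growth and 100% = chloroquine plus artemisinin killed control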). Conditions: P. falciparum Dd2 in RBCs, LDH growth readout, 72 h; at 2 µM; stronger effect = higher value.
Assay [2] in a line: HepG2 cytotoxicity, primary screen, cytotoxicity control for P. falciparum antimalarial project, cell-based, ATP luminescence (AID 2303;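 active = inhibition above 50%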;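 also: 0% = DMSO wells and 100% = digitonin-killed cells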). Conditions: HepG2 viability, 24-48 h, at 10 µM, stronger effect = higher value.
Assay [3] deals with L-lactate dehydrogenase (Plasmodium falciparum (isolate CDC / Honduras)) (UniProt Q27743). Nature of the assay: PfLDH activity inhibition – cell lysate, 3D7 strain, counter-screen for P. falciparum growth inhibition project (AID 2304).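 Also: 0% = vehicle and 100% = reference inhibitor.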 Particulars: P. falciparum 3D7 crude extract, LDH APAD/NBT absorbance; at 2 µM; stronger effect = higher value.
A short description of assay [4]: inhibition of 3D7 malaria parasite growth – strain 3D7 (AID 2306).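 Also: 0% = DMSO wells and 100% = chloroquine plus artemisinin control wells.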 Conditions: P. falciparum 3D7 erythrocytic growth, LDH absorbance, 72 h; at 2 µM; stronger effect = higher value.
The target in assay [5] is Calcium-dependent protein kinase 1 (Plasmodium falciparum (isolate 3D7)) (UniProt P62344). Nature of the assay: PfCDPK1 kinase inhibitors, biochemical, TCAMS library (AID 1159585; cut-off not given, nearly all actives have IC50 up to about 0.98 µM;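 also: inhibitors leave more ATP so luminescence rises with inhibition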). Conditions: recombinant PfCDPK1, Kinase-Glo ATP depletion luminescence. On the technique in general: Kinase-Glo reads ATP consumption through a luciferase reaction.
The target in assay [6] is Plasmodium falciparum protein kinase 6 (PK6, PF3D7_1337100) (UniProt Q8IDW1). As to the kind of experiment: PfPK6 kinase inhibitors, biochemical, TCAMS library (AID 1159586). Particulars: recombinant PfPK6, Kinase-Glo ATP depletion luminescence.
For assay [7], the target named is Protein kinase 7 (PK7), Plasmodium falciparum 3D7 (PF3D7_0213400) (UniProt Q7YTF7). Nature of the assay: inhibition of Plasmodium PK7 catalytic activity – biochemical, TCAMS antimalarial set, Kinase-Glo luminescence (AID 1159587). Conditions: recombinant PfPK7, Kinase-Glo ATP depletion luminescence.
Assay [8] deals with Calcium-dependent protein kinase 4 (Plasmodium falciparum (isolate 3D7)) (UniProt Q8IBS5). Nature of the assay: PfCDPK4 kinase inhibitors, biochemical, TCAMS library (AID 1159588; cut-off not given, nearly all actives have IC50 up to about 0.91 µM). Conditions: recombinant PfCDPK4, Kinase-Glo ATP depletion luminescence.
Sequence of Calcium-dependent protein kinase 4 (Plasmodium falciparum (isolate 3D7)) (Q8IBS5 whole entry, looked up): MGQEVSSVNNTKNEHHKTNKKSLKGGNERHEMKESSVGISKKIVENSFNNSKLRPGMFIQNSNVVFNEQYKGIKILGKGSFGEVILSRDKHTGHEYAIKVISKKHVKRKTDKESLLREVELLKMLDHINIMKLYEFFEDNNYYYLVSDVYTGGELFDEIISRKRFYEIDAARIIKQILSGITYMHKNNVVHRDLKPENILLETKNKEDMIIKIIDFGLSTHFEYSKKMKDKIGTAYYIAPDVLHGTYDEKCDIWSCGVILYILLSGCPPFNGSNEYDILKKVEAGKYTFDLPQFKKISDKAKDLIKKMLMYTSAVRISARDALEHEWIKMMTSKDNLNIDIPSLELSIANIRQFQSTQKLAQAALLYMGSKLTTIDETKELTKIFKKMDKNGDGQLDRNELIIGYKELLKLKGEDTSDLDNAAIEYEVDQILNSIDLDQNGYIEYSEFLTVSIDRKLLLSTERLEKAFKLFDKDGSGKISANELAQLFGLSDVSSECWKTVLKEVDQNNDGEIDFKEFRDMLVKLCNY

Sequence of Plasmodium falciparum protein kinase 6 (PK6, PF3D7_1337100) (Q8IDW1 1-305): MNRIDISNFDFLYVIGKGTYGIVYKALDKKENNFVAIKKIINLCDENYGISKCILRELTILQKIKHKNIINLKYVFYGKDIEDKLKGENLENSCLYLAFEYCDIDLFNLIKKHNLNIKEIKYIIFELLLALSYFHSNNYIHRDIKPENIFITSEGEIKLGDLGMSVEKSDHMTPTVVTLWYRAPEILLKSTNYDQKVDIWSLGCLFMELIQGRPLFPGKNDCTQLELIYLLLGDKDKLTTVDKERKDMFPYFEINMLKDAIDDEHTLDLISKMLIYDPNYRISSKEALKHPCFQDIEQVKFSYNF
Sequence of L-lactate dehydrogenase (Plasmodium falciparum (isolate CDC / Honduras)) (Q27743 whole entry, looked up): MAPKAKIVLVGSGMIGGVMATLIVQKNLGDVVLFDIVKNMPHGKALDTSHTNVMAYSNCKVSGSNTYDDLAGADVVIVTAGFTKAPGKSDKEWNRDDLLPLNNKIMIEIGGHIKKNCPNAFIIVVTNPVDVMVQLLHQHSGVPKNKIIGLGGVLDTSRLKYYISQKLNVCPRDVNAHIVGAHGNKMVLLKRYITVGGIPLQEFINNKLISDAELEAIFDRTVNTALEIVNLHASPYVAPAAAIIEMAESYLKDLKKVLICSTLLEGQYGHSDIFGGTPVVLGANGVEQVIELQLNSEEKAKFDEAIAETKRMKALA
Sequence of Calcium-dependent protein kinase 1 (Plasmodium falciparum (isolate 3D7)) (P62344 whole entry, looked up): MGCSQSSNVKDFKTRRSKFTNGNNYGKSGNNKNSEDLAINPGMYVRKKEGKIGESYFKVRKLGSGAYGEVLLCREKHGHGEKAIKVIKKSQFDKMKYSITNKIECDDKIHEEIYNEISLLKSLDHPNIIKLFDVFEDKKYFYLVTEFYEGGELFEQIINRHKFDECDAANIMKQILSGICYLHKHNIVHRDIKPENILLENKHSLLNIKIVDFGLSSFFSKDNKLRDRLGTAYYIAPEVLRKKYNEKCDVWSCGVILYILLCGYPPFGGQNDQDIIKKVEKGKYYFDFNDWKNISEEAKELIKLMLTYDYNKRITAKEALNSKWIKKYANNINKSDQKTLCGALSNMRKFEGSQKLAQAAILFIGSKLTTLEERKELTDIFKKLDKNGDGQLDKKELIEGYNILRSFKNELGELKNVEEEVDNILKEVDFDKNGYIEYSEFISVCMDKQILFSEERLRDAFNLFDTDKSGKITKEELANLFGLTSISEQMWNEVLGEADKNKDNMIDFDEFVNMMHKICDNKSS
Sequence of Protein kinase 7 (PK7), Plasmodium falciparum 3D7 (PF3D7_0213400) (Q7YTF7 1-343): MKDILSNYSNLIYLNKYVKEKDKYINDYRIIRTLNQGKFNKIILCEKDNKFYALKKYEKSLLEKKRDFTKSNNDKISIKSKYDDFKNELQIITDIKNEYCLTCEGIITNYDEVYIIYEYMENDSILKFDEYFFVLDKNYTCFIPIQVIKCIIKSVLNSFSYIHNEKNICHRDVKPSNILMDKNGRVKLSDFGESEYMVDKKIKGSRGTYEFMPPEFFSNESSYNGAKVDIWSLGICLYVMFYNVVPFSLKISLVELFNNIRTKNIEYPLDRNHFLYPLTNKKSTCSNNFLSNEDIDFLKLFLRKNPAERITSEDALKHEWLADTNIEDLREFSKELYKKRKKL

The term inhibition denotes the relative decrease from the control value, in per cent. `Cc1noc(C)c1-c1cccc(CNCc2cccc(-c3cccc(-c4nc5c(C)cccc5[nH]4)c3)c2)c1`: the growth inhibition in assay [1] is 66% (active); in assay [4], 102% (active). Further, the inhibition in assay [2] is 15%; in assay [3], 4%. The result in assay [5], in assay [6], in assay [7] and in assay [8] was inactive.

For the compound `O=C(/C=C/c1ccc(Cl)c(Cl)c1)NCCCCCN1CCCN(C(=O)Nc2ccc(OC(F)F)cc2)CC1`, the growth inhibition in assay [1] is -4%; in assay [4], 99% (active). In addition, the inhibition is 39% in assay [2] and 3% in assay [3]. In addition, the outcome in assay [5], in assay [6], in assay [7] and in assay [8] was inactive.

With `Nc1nc(N)c2c(ccc3c2ccn3Cc2ccccc2)n1`, the results for the growth inhibition in assay [1] and in assay [4] were 94% (active) and 96% (active), respectively. The inhibition in assay [2] is 64% (active); in assay [3] it was -8%. The outcome in assay [5], in assay [6], in assay [7] and in assay [8] was inactive.

Consider `CCCOc1ccc(CCCON2C(N)=NC(N)=NC2(C)C)cc1`, for which the growth inhibition in assay [1] is 94% (active); in assay [4], 95% (active). Also, the inhibition in assay [2] is 65% (active); in assay [3], 0%. Also, the result in assay [5], in assay [6], in assay [7] and in assay [8] was inactive.

In the case of `COc1cc(-c2ccccc2)ccc1C(=O)Nc1ccc2c(c1)N(C)CCC2`, the growth inhibition in assay [1] is 75% (active); in assay [4], 85% (active). Moreover, the results for the inhibition in assay [2] and in assay [3] were 15% and -4%, respectively. In addition, the outcome in assay [5], in assay [6], in assay [7] and in assay [8] was inactive.

With `CCCc1cc(Cc2cnc(N)nc2N)cc(CCC)c1O`, the growth inhibition is 5% in assay [1] and 96% (active) in assay [4]. The inhibition in assay [2] is 64% (active); in assay [3] it was 2%. In addition, the result in assay [5], in assay [6], in assay [7] and in assay [8] was inactive.

As to `COc1ccc(-n2ccnc2SCC(=O)Nc2cc(Cl)ccc2OC)c(OC)c1`, the growth inhibition in assay [1] was 92% (active); in assay [4], 96% (active). The inhibition was -3% in assay [2] and -8% in assay [3]. The result in assay [5], in assay [6], in assay [7] and in assay [8] was inactive.

For `CCN1CCN(c2cc(C)c3cc(NC(=O)c4cncc(Br)c4)ccc3n2)CC1`, the growth inhibition in assay [1] is 63% (active); in assay [4] it was 97% (active). Moreover, the inhibition in assay [2] and in assay [3] was 3% throughout. The outcome in assay [5], in assay [6], in assay [7] and in assay [8] was inactive.

Turning to `O=C(C=Cc1ccc(Cl)c(Cl)c1)NCCCCCN1CCC(CCNC(=O)c2sc3ccccc3c2Cl)CC1`, the growth inhibition is 6% in assay [1] and 88% (active) in assay [4]. Further, the results for the inhibition in assay [2] and in assay [3] were 27% and -5%, respectively. For the same compound, the result in assay [5], in assay [6], in assay [7] and in assay [8] was inactive.

Take `COc1c(C2CCN(CCCCNC(=O)c3ccc(-c4ccc(Cl)cc4)c(OCCN(C)C)c3)CC2)ccc2c1CCCC2`: the growth inhibition in assay [1] is 86% (active); in assay [4], 101% (active). Besides, the figures for the inhibition in assay [2] and in assay [3] were 100% (active) and 2%, respectively. The outcome in assay [5], in assay [6], in assay [7] and in assay [8] was inactive.

`O=c1cc(N2CCNCC2)c(Cl)nn1Cc1ccc(NS(=O)(=O)c2ccc(Oc3ccccc3)cc2)cc1`: the results for the growth inhibition in assay [1] and in assay [4] were -5% and 102% (active), respectively. For the same compound, the values for the inhibition in assay [2] and in assay [3] were 3% and -6%, respectively. The result in assay [5], in assay [6], in assay [7] and in assay [8] was inactive.

Regarding `COc1ccc2nc3cc(Cl)ccc3c(NCCCCNc3c4ccc(Cl)cc4nc4ccc(OC)cc34)c2c1`, the growth inhibition in assay [1] and in assay [4] was 99% (active) in each case. The inhibition is 20% in assay [2] and 6% in assay [3]. Further, the outcome in assay [5], in assay [6], in assay [7] and in assay [8] was inactive.

`Cc1cccc2sc(N(CCCn3ccnc3)C(=O)C=Cc3cccs3)nc12`: the figures for the growth inhibition in assay [1] and in assay [4] were 9% and 91% (active), respectively. Moreover, the inhibition is -6% in assay [2] and 2% in assay [3]. Besides, the result in assay [5], in assay [6], in assay [7] and in assay [8] was inactive.

`Cc1cc(N[C@@H](Cc2ccccc2)C(=O)Nc2ccccc2)nc(NCCc2cccs2)n1`: the growth inhibition in assay [1] was 72% (active); in assay [4], 100% (active). Also, the inhibition in assay [2] and in assay [3] was -1% in each case. For the same compound, the outcome in assay [5], in assay [6], in assay [7] and in assay [8] was inactive.

As for `CCC(C)Oc1ccc(CCCON2C(N)=NC(N)=NC2(C)C)cc1` (stereo not drawn), the growth inhibition is 95% (active) in assay [1] and 92% (active) in assay [4]. The inhibition in assay [2] was 65% (active); in assay [3], -8%. In addition, the result in assay [5], in assay [6], in assay [7] and in assay [8] was inactive.

With `CN(C)CCN(C)Cc1cccc(-c2cccc(NC(=O)c3cccc(C#N)c3)c2)c1`, the growth inhibition in assay [1] was 10%; in assay [4], 92% (active). In addition, the inhibition in assay [2] is -4%; in assay [3], -1%. The outcome in assay [5], in assay [6], in assay [7] and in assay [8] was inactive.

As for `CCNc1cc(C(=O)N[C@@H](Cc2ccccc2)[C@H](O)CNC(CC)c2cccc(Cl)c2)cc(N2CCCC2=O)c1` (stereo partly drawn), the growth inhibition was 99% (active) in assay [1] and 97% (active) in assay [4]. For the same compound, the values for the inhibition in assay [2] and in assay [3] were 12% and -1%, respectively. Besides, the result in assay [5], in assay [6], in assay [7] and in assay [8] was inactive.

With `O=C(Nc1ccc(Cl)c(Cl)c1)N1CCC(NCc2cccc([N+](=O)[O-])c2)CC1`, the results for the growth inhibition in assay [1] and in assay [4] were 12% and 97% (active), respectively. Further, the values for the inhibition in assay [2] and in assay [3] were 8% and 2%, respectively. The outcome in assay [5], in assay [6], in assay [7] and in assay [8] was inactive.

`CCOc1ccc(-c2nonc2NC(=O)c2ccccc2OC)cc1OCC`: the growth inhibition in assay [1] was 99% (active); in assay [4], 100% (active). The inhibition was 24% in assay [2] and -3% in assay [3]. The outcome in assay [5], in assay [6], in assay [7] and in assay [8] was inactive.

Turning to `O=C(Nc1cccc(-c2cccc(-c3ccc(F)cc3)n2)c1)c1ccc([N+](=O)[O-])o1`, the growth inhibition in assay [1] was 42%; in assay [4] it was 99% (active). In addition, the inhibition in assay [2] was 100% (active); in assay [3], 4%. Moreover, the outcome in assay [5], in assay [6], in assay [7] and in assay [8] was inactive.

As for `C[C@@H]1CN(c2cccc3c2nc(-c2cncc(C#N)c2)n3CCNCc2ccccc2)C[C@H](C)O1`, the growth inhibition is 9% in assay [1] and 83% (active) in assay [4]. Moreover, the inhibition is -5% in assay [2] and 5% in assay [3]. In addition, the outcome in assay [5], in assay [6], in assay [7] and in assay [8] was inactive.
